Gal4-VP16 FLuc – counter-screen for ROR gamma inhibitors: Gal4-VP16 reporter; Potency, µM (doses to about 53.6 µM), inactives show at the top dose activity, negative = inhibition, usual class: inhibitors; AID 2546; Drosophila S2 Gal4-VP16 UAS-luciferase, luminescence, 20 h; 3.5% of 310,000 active;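 also: Gal4-VP16 expression switched on by copper sulfate through the metallothionein promoter; nearly all actives have a fitted effect of over 50% in size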
RORg inh – ROR gamma (mouse) transcription inhibition; Drosophila S2 Gal4-RORgamma UAS-luciferase reporter, 20 h; Potency, µM (doses to about 53.6 µM), for inactives: at the highest dose activity change, negative = inhibition, hits mostly inhibitors; 5.4% of 310,000 active; P51450; also: nearly all actives have a fitted effect of over 60% in size
Target sequence (P51450 whole entry, looked up, the tested form may be a part): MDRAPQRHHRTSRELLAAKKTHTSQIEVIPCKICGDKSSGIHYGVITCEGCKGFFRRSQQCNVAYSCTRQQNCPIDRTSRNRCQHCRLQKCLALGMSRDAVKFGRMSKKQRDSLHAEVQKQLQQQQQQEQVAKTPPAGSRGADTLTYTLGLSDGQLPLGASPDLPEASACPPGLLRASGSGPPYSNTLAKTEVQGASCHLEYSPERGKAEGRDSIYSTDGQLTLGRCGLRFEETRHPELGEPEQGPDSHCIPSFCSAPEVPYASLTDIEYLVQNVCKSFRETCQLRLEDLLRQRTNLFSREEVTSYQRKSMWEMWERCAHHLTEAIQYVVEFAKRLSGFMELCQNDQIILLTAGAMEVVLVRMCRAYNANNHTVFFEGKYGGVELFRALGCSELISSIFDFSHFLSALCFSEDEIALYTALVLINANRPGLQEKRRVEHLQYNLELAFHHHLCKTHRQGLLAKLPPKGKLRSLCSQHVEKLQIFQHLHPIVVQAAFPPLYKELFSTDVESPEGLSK
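Stably transfected Drosophila Schneider cells are the test system, with ROR gamma fused to Gal4 and luciferase under UAS control; luminescence is read after 20 hr of 700 uM copper sulfate induction at ambient temperature.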
Luc counter – blocks Kinase-Glo luciferase, a counter-screen artifact. Kinase-Glo luciferase, ATP luminescence, 8 min. 0.28% of 200,000 active. Potency, µM (titrated, usually from 38.3 µM), without a hit: top-dose activity change, negative = inhibition, most hits filed as inhibitors. Q27757; also: nearly all actives have a fitted effect of over 60% in size
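Light output from Kinase-Glo luciferase with luciferin and 10 uM ATP in 50 mM imidazole pH 7.2, KCl, MgCl2, Tween 20, BSA; compound pin-delivered, 8-min ambient incubation, then luminescence read.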
An asterisk follows results filed as active; u = inconclusive; x = no result shown; ! = not active in a repeat; [ ] = remark or other dose. This is a sample that favours compounds with a hit; in the whole collection about 6.4% have one here. Calls follow the shape of the dose curve; as a rule, active = well fitted curve in the direction sought with a large enough effect; inconclusive = small, poorly fitted or top-dose-only effect, or another doubt; inactive = no such curve, though single readings can be large; an effect the other way counts as inactive or inconclusive. % is scaled to controls: 0 for no effect and ±100 for the full control effect; potency is read from the fitted curve at half-maximal effect.

SMILES	Gal4-VP16 FLuc	RORg inh	Luc counter
COc1cccc(C(=O)N2N=C(c3ccccc3)CC2(O)C(F)(F)F)c1 (stereo not given)	20µM*	18µM*	-2%
CC(NC(=O)c1ccccc1)C(=O)N/N=C/c1cccc([N+](=O)[O-])c1 (stereo not given)	6%	14%	6%
CC1=NN(C(=O)c2cccnc2)C(O)(C(F)(F)F)C1 (stereo not given)	13µM*	7.9µM*	-1%
CCOc1ccc(C(=O)NC(Cc2ccccc2)C(=O)OC)cc1 (stereo not given)	-20%	-12%	-2%
C=CCN1C(=O)/C(=C/c2ccc(-c3ccc(F)cc3)o2)SC1=S	1%	u	x
CSCCC(NC(=O)C1CCC(C)CC1)C(=O)NCCN1CCC(C)CC1 (stereo not given)	-1%	5%	-2%
CON(C)C(=O)c1nnc2c3ccccc3n(S(=O)(=O)c3ccc(C)cc3)c2n1	5%[10 µM]	7%[10 µM]	x
COc1ccccc1N1CCN(C(=O)C(C)CS(=O)(=O)c2ccc3c(c2)NC(=O)CS3)CC1 (stereo not given)	-1%	-3%	x
C=CCn1c(-c2csc(-c3ccc(Cl)cc3)n2)n[nH]c1=S	1.8µM*	u	-4%
COC(=O)CSc1nc2cc(OC)ccc2n1C	0%	-44%	x
COc1ccc(CCN2CCC(Nc3nc4ccccc4n3Cc3ccc(F)cc3)CC2)cc1	u	14µM*!	-4%
COc1cc(N)c(Cl)cc1C(=O)OCC(=O)N1CCCC1	2%	-5%	x
COc1cc(/C=C2/C(=N)N3C=CSC3=NC2=O)ccc1OCCCOc1c(C)cccc1C	u	11µM*	-8%
COCc1nnc(NC(=O)CSCc2ccccc2)s1	-17%	11µM*	-4%
O=C(Nc1ccc(Cl)cc1)[C@@H]1[C@@H]2C(=O)N(c3ccc(Cl)cc3)C(=O)[C@@H]2[C@H]2C=CC=NN21	-6%	-23%	-1%
Cc1cccc(-n2c(-c3csc(C)c3C)n[nH]c2=S)c1	11µM*	2.5µM*	-4%
COc1ccc(C)cc1NC(=O)CN1CCN(C/C=C/c2ccccc2)CC1	u	10µM*	2%
CCOC(=O)c1c(C)n(O)c2ccc(Cl)cc2c1=O	16µM*	u	1%
C/C(=C\c1ccc2c(c1)OCO2)C(=O)c1c(C)cc(C)[nH]c1=O	3%	-26%	2%
O=C1Nc2ccccc2/C1=C/C(=O)c1cccs1	u	u	13%
CCOC(=O)c1ccc(NC(=O)c2nc[nH]c2C(=O)N[C@@H](CC(C)C)C(=O)OC(C)(C)C)cc1	6.3µM*	2.5µM*	x
CCOc1ccc(/C=N/NC(=O)C(OC)c2ccccc2)cc1 (stereo not given)	6%	25%	0%
CCOc1ccc(Cl)cc1/C=N/NC(=O)c1ccccc1	-15%	28%	3%
COc1ccccc1-n1nc(C)c(-c2ccccc2)c1N	3%	19%	1%
CCOc1cccc(-c2cc(-c3n[nH]c(=S)n3CC)c3ccccc3n2)c1	u	0.13µM*	-4%
SMILES	Gal4-VP16 FLuc	RORg inh	Luc counter
N#Cc1ccccc1/C=N/Nc1nc(-c2ccccc2)c2cc(Cl)ccc2n1	1%	-30%	5%
CCc1cc2c(=O)oc(-c3ccc(F)cc3)nc2s1	4%	17%	x
Cc1cccc(-c2noc(-c3ccoc3C)n2)c1	-15%	-31%	-25%
CC1CCCN(C(=O)C2CCN(S(=O)(=O)c3cccc4nonc34)CC2)C1 (stereo not given)	15%	0%	x
C/C(=N\Nc1nc2c(s1)CCCC2)c1ccccc1	u	13µM*	-5%
CCCC(=O)OC1CCS(=O)(=O)c2sccc21 (stereo not given)	1%	0%	1%
COc1ccccc1NCC(=O)N/N=C/c1sccc1C	u	u	1%
Cc1cccc(C(=O)NNC(=O)c2ccccc2C)c1	4%	-7%	-1%
Cc1ccc(/C=N\NC(=O)CNC(=O)C23CC4CC(CC(C4)C2)C3)o1	-2%	-12%	x
Cc1noc(C)c1C(=O)N1CCC2(CC1)CN(c1ccccn1)C2	-5%	8%	-3%
CCN=c1scc(-c2ccc(F)cc2)n1/N=C/c1ccccn1	2%	18µM*	2%
COc1ccc(/C=C/C(=O)OCC(=O)NCCC2=CCCCC2)cc1S(=O)(=O)N1CCOCC1	-1%	-14%	0%
CCOC(=O)CC(NC(=O)Cn1nnc(-c2ccccc2Cl)n1)c1ccc(OC)cc1 (stereo not given)	-10%[10 µM]	u	1%
COCCCNc1nc(SCc2ccccc2)nc2sc3c(c12)CCC3	-19%	11µM*	-2%
O=C(Cn1c2ccc(F)cc2c2nc3n(c(=O)c21)CCS3)NCC1CCCO1 (stereo not given)	4%	-8%	x
CN(C)CCCNC(=S)N(CCO)Cc1cc2cc3c(cc2[nH]c1=O)OCO3	2%	-24%[1.91 µM]	x
O=C(CCCn1c(=S)[nH]c2ccc(Br)cc2c1=O)NCc1ccccn1	-29%	u	x
COc1ccc(Cn2c(=S)[nH]c3ccccc3c2=O)cc1	10µM*	8.9µM*	x
O=c1ccn(Cc2ccccc2)c(=O)n1Cc1ccccc1	-4%	11%	1%
COC(=O)c1cc(O)cc(OC)c1C(=O)c1c(O)cc(C)cc1O	u	-23%	x
CCn1c(CSc2nc3ccccc3[nH]2)n[nH]c1=S	18%	u	0%
CC(C)C1NC(=S)N(Cc2ccccc2)C1=O (stereo not given)	u	u	-4%
CCN(C(=O)COC(=O)CNS(=O)(=O)c1ccccc1)c1ccccc1	3%	-18%	1%
CCOC(=O)C(CC)/C(C)=N\NC(=O)c1ccccc1O (stereo not given)	13µM*	10µM*	-15%
COc1ccc(Cl)cc1C(=O)NNC1CC(=O)N(Cc2ccc(Cl)cc2)C1=O (stereo not given)	11%	14%	1%
SMILES	Gal4-VP16 FLuc	RORg inh	Luc counter
CCN(CC)c1ccc(/C=c2\sc3nnc(-c4ccccc4Cl)n3c2=O)cc1	12%	4%	-8%
O=c1c2nncn2c2cc(C(F)(F)F)ccc2n1CCNc1ncc(C(F)(F)F)cc1Cl	-3%	-10%	x
O=C(COC(=O)c1ccc(NS(=O)(=O)c2cccs2)cc1)NCc1ccco1	1%	22µM*	x
Nc1nc(NC(=O)C(Cl)(Cl)Cl)nn1-c1ccccc1	u	13µM*	-7%
CC1=NN(C(=O)c2ccccc2Br)C(O)(c2ccc(Cl)cc2)C1 (stereo not given)	8.9µM*	4µM*	x
CC(C)C[C@H](NC(=O)[C@H](CC(C)C)NC(=O)[C@H](Cc1ccccc1)NC(=O)[C@@H](N)CO)C(=O)N[C@@H](CCCN=C(N)N)C(=O)N[C@@H](CC(N)=O)C(=O)O	-2%	21%	x
O=C(Nc1cccc(Cl)c1)Nc1nc(-c2ccc(Cl)cc2)cs1	-6%	u	-3%
COc1ccc(C(=O)NCC23C=CC(O2)C2C(=O)N(Cc4ccccc4)C(=O)C23)cc1 (stereo not given)	4%	-122%	0%
O=C(N/N=C/c1cc(Cl)cc([N+](=O)[O-])c1O)c1ccccc1NS(=O)(=O)c1cccs1	10µM*	2.8µM*	x
Cc1cc2ncn(C3CC(=O)N(Cc4ccccc4)C3=O)c2cc1C (stereo not given)	x	8%[0.365 µM]	-4%
CN(C)c1ccc(C(=O)/C=C/c2ccccc2)cc1	u	11µM*	-4%
COC(=O)CNC(c1ccccc1)c1cc(Br)ccc1NC(=O)CCN1CCOCC1 (stereo not given)	14µM*	u	2%
CC(C)=CC(=O)N1CCC(N2CCC(C(=O)NCC3CCCO3)CC2)CC1 (stereo not given)	-7%	-2%	x
C=C(C)CNC(=O)c1ccc2nc(Cc3ccc(OC)cc3)oc2c1	2%	u	x
